Measurements: PubChem BioAssay (Tox21)
Records with an inconclusive call do not appear. Activity calls are given as the source filed them. Unless noted, calls follow the shape of the dose curve; as a rule, active = well fitted curve in the direction sought with a large enough effect in the repeat runs; inconclusive = weak or mixed curves; inactive = no such curve, though single readings can be large; an effect the other way counts as inactive or inconclusive.

How the values were obtained:
[1] = qHTS assay for small molecule agonists of the p53 signaling pathway (AID 651631; calls by dose curve; also: nearly all actives have a fitted effect of over 15% in size)
In short: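 We treat p53RE-bla HCT-116 cells with compounds for 16 h at 37 °C, add LiveBLAzer B/G FRET substrate for 2 h at room temperature, and measure fluorescence intensity.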

[2] = qHTS assay for small molecules that induce genotoxicity in human embryonic kidney cells expressing luciferase-tagged ATAD5 (AID 651632); also: nearly all actives have a fitted effect of over 15% in size
In short: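 Concentration-response screen for ATAD5 upregulation in HEK293T luciferase reporter cells; 16 hr treatment at 37C, then luminescence after 30 min with Amplite at room temperature.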

[3] = qHTS assay for small molecules that induce genotoxicity in human embryonic kidney cells expressing luciferase-tagged ATAD5 - cell viability (AID 651634; calls by dose curve; also: nearly all actives have a fitted effect of over 25% in size)
In short: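 15.5 hr compound or vehicle exposure of HEK293T cells expressing luciferase-tagged ATAD5 at 37C; live-cell protease activity is read by fluorescence after 30 min of CellTiter-Fluor.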

[4] = qHTS assay for small molecule disruptors of the mitochondrial membrane potential - cell viability (AID 720634; calls by dose curve;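 also: human HepG2 liver cancer cells; series mostly up to about 83 µM; nearly all actives have a fitted effect of over 20% in size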)
In short: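 In this qHTS format, HepG2 cells plated overnight were pinned with compound, incubated 1 hr, and assayed for ATP luminescence with CellTiter-Glo after m-MPI dye addition.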

[5] = qHTS assay for small molecule disruptors of the mitochondrial membrane potential (AID 720635); also: potency is read from the fitted curve at half-maximal effect
In short: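 HepG2 cells exposed to compound 1 hr at 37C, then Mito-MPS dye 30 min. Ratio read of aggregate (540/590 nm) versus monomer (490/535 nm) fluorescence.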

[6] = qHTS assay to test for compound auto fluorescence at 590 nm (red) in HepG2 cells (AID 720674)
In short: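 HepG2 cells, 2,000 per well in MEM with 10% FBS, attached overnight at 37 C, then got 23 nL compound or DMSO. After 1 hr at 37 C, 5% CO2, red fluorescence was read at 540/590 nm against Rose Bengal sodium as reference.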

[7] = qHTS assay to test for compound auto fluorescence at 535 nm (green) in HepG2 cells (AID 720675)
[8] = qHTS assay to test for compound auto fluorescence at 535 nm (green) in HEK293 cells (AID 720680)
[9] = qHTS assay to test for compound auto fluorescence at 460 nm (blue) in HEK293 cell free culture (AID 720681)
In short: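 Compounds were added to cell-free DMEM with 10% FBS and fluorescence read directly. The blue channel used 405 nm excitation and 460 nm emission, with triamterene as the reference fluorophore.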

[10] = qHTS assay to test for compound auto fluorescence at 535 nm (green) in HEK293 cell free culture (AID 720682)
In short: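 Green-channel intensity (Ex/Em 485/535 nm) was recorded from compound-treated wells containing only DMEM with 10% FBS. Fluorescein provided the equivalency standard.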

[11] = qHTS assay to test for compound auto fluorescence at 590 nm (red) in HEK293 cell free culture (AID 720683)
In short: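 Cell-free wells of DMEM with 10% FBS received compound, and intrinsic fluorescence was read at excitation/emission 540/590 nm. Values expressed as equivalence to Rose Bengal sodium.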

[12] = qHTS assay to test for compound auto fluorescence at 590 nm (red) in HepG2 cell free culture (AID 720684)
In short: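 Rose Bengal sodium served as the reference for red signal. Test compounds were dispensed into serum-containing MEM (10% FBS) without cells, and plates were read at 540/590 nm.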

[13] = qHTS assay to test for compound auto fluorescence at 460 nm (blue) in HepG2 cell free culture (AID 720685)
In short: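 Cell-free plates of MEM plus 10% FBS received 23 nL compound or DMSO vehicle; blue-channel (405/460 nm) intensity scored against triamterene as reference fluorophore.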

[14] = qHTS assay to test for compound auto fluorescence at 535 nm (green) in HepG2 cell free culture (AID 720686)
[15] = qHTS assay to test for compound auto fluorescence at 460 nm (blue) in HepG2 cells (AID 720687)
In short: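 HepG2 cells in MEM with 10% FBS, attached overnight at 37 C, were exposed to compound or DMSO for 1 hr at 37 C, 5% CO2. Blue fluorescence was read at 405/460 nm, with triamterene as reference fluorophore.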

[16] = molecular target: Glucocorticoid receptor (Homo sapiens) (UniProt P04150); assay: qHTS assay to identify small molecule agonists of the glucocorticoid receptor (GR) signaling pathway (AID 720691; active = well fitted activation curve with a large enough effect in the signal ratio in the repeat runs, not every such curve was filed as active; the % refers to the signal ratio; also: potency is read from the fitted curve at half-maximal effect)
In short: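 Measures GR pathway activation through a GRE-beta-lactamase reporter stably integrated in HeLa cells, with 18 h compound treatment at 37 C and fluorescence detection using a FRET substrate.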

[17] = molecular target: Glucocorticoid receptor (Homo sapiens) (UniProt P04150); assay: qHTS assay to identify small molecule antagonists of the glucocorticoid receptor (GR) signaling pathway (AID 720692; active = well fitted inhibition curve with a large enough effect in the signal ratio in the repeat runs, not every such curve was filed as active; the % refers to the signal ratio)
In short: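 Tox21 10K library screened in concentration-response for blockade of dexamethasone (5 nM final)-induced GRE-bla reporter activity in HeLa cells; 18 h treatment, fluorescence read.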

[18] = qHTS assay for small molecule agonists of the p53 signaling pathway - cell viability (AID 651633; calls by dose curve;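 also: p53RE-bla HCT reporter cells with a stable beta-lactamase p53 reporter; series mostly up to about 83 µM; nearly all actives have a fitted effect of over 30% in size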)
In short: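 p53RE-bla cells were treated with compound for 16 hours at 37 C. Cytotoxicity was then measured as CellTiter-Glo luminescence after 30 min at room temperature.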

[19] = qHTS assay to test for compound auto fluorescence at 460 nm (blue) in HEK293 cells (AID 720678)
In short: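 Intrinsic compound fluorescence is recorded in live HEK293 cultures after overnight incubation at 37C, 5% CO2, using excitation 405 nm and emission 460 nm. Values are referenced to triamterene.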

[20] = qHTS assay to test for compound auto fluorescence at 590 nm (red) in HEK293 cells (AID 720679)
In short: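 Red autofluorescence, HEK293 cells: 2,000 cells/well; attach 4-5 hr 37C; add 23 nL cpd or DMSO; incubate o/n 37C 5% CO2; read Ex540/Em590; Rose Bengal sodium reference.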
% is scaled to controls: 0 for no effect and ±100 for the full control effect.

Sequence of Glucocorticoid receptor (Homo sapiens) (P04150 whole entry, looked up): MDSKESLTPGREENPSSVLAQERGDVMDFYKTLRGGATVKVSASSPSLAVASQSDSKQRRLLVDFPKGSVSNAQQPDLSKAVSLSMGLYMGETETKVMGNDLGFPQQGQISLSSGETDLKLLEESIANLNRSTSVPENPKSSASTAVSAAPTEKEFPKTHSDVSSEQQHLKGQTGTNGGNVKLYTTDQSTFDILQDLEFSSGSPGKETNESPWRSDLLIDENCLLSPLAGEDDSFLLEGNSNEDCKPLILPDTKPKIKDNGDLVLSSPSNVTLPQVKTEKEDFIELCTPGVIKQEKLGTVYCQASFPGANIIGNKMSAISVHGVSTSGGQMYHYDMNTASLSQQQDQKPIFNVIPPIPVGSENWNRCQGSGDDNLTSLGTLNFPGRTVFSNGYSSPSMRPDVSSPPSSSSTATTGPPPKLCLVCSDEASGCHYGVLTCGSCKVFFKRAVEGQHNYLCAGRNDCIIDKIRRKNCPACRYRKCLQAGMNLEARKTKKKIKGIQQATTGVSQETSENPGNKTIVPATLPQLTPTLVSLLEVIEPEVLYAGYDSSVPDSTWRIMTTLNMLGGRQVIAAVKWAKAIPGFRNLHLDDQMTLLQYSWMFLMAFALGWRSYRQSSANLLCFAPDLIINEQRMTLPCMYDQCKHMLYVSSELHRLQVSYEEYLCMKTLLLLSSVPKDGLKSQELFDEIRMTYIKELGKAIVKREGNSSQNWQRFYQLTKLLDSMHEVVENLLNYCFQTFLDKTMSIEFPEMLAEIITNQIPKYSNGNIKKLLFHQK

CCc1ccc(C=O)cc1
inactive: outcome [1] | Potency [2] | Potency [3] | outcome [4] | Potency [5] | outcome [6] | outcome [7] | outcome [8] | outcome [9] | outcome [10] | outcome [11] | outcome [12] | outcome [13] | outcome [14] | outcome [15] | Potency [16] | outcome [17]

CC(N)C(=O)OC(C)(C)Cc1ccc(Cl)cc1 (configuration not stated)
inactive: outcome [1] | Potency [2] | outcome [18] | Potency [3] | outcome [4] | outcome [7] | outcome [19] | outcome [8] | outcome [9] | outcome [10] | outcome [11] | outcome [12] | outcome [13] | outcome [14] | outcome [15]

NCCS
inactive: outcome [1] | Potency [2] | Potency [3] | outcome [4] | Potency [5] | outcome [6] | outcome [7] | outcome [19] | outcome [20] | outcome [8] | outcome [9] | outcome [10] | outcome [12] | outcome [13] | outcome [14] | outcome [15]

O=C(c1ccc(O)cc1)c1ccc(O)c(O)c1O
inactive: outcome [1] | Potency [2] | outcome [18] | outcome [4] | outcome [7] | outcome [19] | outcome [20] | outcome [8] | outcome [9] | outcome [10] | outcome [11] | outcome [12] | outcome [13] | outcome [14] | outcome [15] | Potency [16]
active: Potency [5] 27.4 µM

CCOc1cc([N+](=O)[O-])c(OCC)cc1N1CCOCC1
inactive: outcome [1] | Potency [2] | outcome [18] | outcome [4] | outcome [6] | outcome [7] | outcome [20] | outcome [8] | outcome [9] | outcome [10] | outcome [12] | outcome [13] | outcome [14] | outcome [15] | Potency [16]

CCCCN
inactive: outcome [1] | Potency [2] | outcome [18] | Potency [3] | outcome [4] | outcome [7] | outcome [20] | outcome [8] | outcome [9] | outcome [10] | outcome [11] | outcome [13] | outcome [14] | outcome [15] | Potency [16] | outcome [17]

CCCC/C=C\CCCCCCCCCC=O
inactive: outcome [1] | Potency [2] | Potency [3] | outcome [4] | Potency [5] | outcome [6] | outcome [7] | outcome [19] | outcome [8] | outcome [9] | outcome [10] | outcome [11] | outcome [12] | outcome [13] | outcome [14] | outcome [15]

NCCN1CCOCC1
inactive: outcome [1] | outcome [18] | Potency [3] | outcome [4] | Potency [5] | outcome [6] | outcome [7] | outcome [19] | outcome [8] | outcome [9] | outcome [10] | outcome [11] | outcome [12] | outcome [13] | outcome [14] | outcome [15] | Potency [16] | outcome [17]

CCCCCCCCC1CCC(=O)O1 (configuration not stated)
inactive: outcome [1] | Potency [2] | Potency [3] | outcome [4] | outcome [6] | outcome [7] | outcome [19] | outcome [20] | outcome [8] | outcome [9] | outcome [10] | outcome [11] | outcome [13] | outcome [14] | outcome [15]
active: Potency [16] 43.6 µM

COC(=O)[C@@H]1[C@H]2C[C@H]3c4[nH]c5ccccc5c4CCN3C[C@@H]2CC[C@@H]1O
inactive: outcome [1] | outcome [18] | Potency [3] | outcome [4] | Potency [5] | outcome [7] | outcome [8] | outcome [9] | outcome [10] | outcome [11] | outcome [12] | outcome [13] | outcome [14] | outcome [15]

CCCCOCCOC(=O)COc1nc(Cl)c(Cl)cc1Cl
inactive: outcome [1] | outcome [18] | Potency [3] | outcome [4] | outcome [6] | outcome [7] | outcome [19] | outcome [8] | outcome [9] | outcome [10] | outcome [11] | outcome [13] | outcome [14] | outcome [15] | Potency [16] | outcome [17]

O=P(O)(O)OP(=O)(O)O
inactive: outcome [1] | outcome [18] | Potency [3] | outcome [4] | Potency [5] | outcome [6] | outcome [7] | outcome [19] | outcome [8] | outcome [9] | outcome [10] | outcome [11] | outcome [12] | outcome [13] | outcome [14] | outcome [15] | Potency [16] | outcome [17]

O=C(NCC(O)CO)c1c(I)c(C(=O)NCC(O)CO)c(I)c(N(CCO)C(=O)CO)c1I (configuration not stated)
inactive: outcome [1] | outcome [18] | Potency [3] | outcome [4] | Potency [5] | fluorescence, % of fluorescein control [7] -0.0278% [at 18.6 µM] | fluorescence, % of triamterene [19] 0.0229% [at 18.6 µM] | fluorescence, % of fluorescent control [20] -0.351% [at 18.6 µM] | fluorescence, % of fluorescein [8] -0.0067% [at 18.6 µM] | fluorescence, % of fluorescent control [9] -0.0567% [at 18.6 µM] | activity change [10] -0.0517% [at 18.6 µM] | fluorescence, % of fluorescent control [13] -0.1% [at 18.6 µM] | fluorescence, % of fluorescein control [14] -0.0658% [at 18.6 µM] | fluorescence, % of fluorescent control [15] -0.0045% [at 18.6 µM] | Potency [16]

Cc1cc(Cl)c(C)cc1Cl
inactive: outcome [1] | Potency [2] | Potency [3] | outcome [4] | outcome [6] | outcome [7] | outcome [19] | outcome [20] | outcome [8] | outcome [9] | outcome [10] | outcome [13] | outcome [14] | outcome [15] | Potency [16]

CC(C(=O)O)c1ccc2c(c1)CC(=O)c1ccccc1S2 (configuration not stated)
inactive: outcome [1] | outcome [18] | Potency [3] | outcome [4] | Potency [5] | outcome [6] | outcome [7] | outcome [19] | outcome [20] | outcome [8] | outcome [9] | outcome [10] | outcome [11] | outcome [12] | outcome [13] | outcome [14] | outcome [15] | Potency [16] | outcome [17]

CC1=CCC(C(C)C)=CC1
inactive: outcome [1] | Potency [2] | Potency [3] | outcome [6] | outcome [7] | outcome [19] | outcome [20] | outcome [8] | outcome [9] | outcome [10] | outcome [11] | outcome [13] | outcome [14] | outcome [15]
